Compounds with a hit are over-represented: about 3.5% of the library has one in this group of screens.
MITF primary – blocks human microphthalmia-associated transcription factor; O75030; hit rate 0.91% among 650,000; inhibition, % at 2.6 µM; AlphaScreen MITF homodimerization, bead proximity signal; in the data active = inhibition above about 50%;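 note: 0% = vehicle wells with protein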
Target sequence (O75030 whole entry, looked up): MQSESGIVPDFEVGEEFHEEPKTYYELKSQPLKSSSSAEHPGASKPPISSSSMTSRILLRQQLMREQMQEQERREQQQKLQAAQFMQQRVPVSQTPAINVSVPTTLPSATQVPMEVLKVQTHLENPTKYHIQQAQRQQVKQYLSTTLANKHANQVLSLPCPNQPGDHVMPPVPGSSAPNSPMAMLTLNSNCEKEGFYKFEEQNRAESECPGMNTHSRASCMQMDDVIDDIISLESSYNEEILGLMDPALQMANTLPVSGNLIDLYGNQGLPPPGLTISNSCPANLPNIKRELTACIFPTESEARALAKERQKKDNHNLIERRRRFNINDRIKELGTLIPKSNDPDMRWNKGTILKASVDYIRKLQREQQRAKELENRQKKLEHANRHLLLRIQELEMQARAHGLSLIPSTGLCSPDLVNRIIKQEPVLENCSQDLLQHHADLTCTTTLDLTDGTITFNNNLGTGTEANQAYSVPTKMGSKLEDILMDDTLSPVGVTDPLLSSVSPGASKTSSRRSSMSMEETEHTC
TEAD-YAP inh – TEAD-YAP interaction inhibition; HEK-TIYL cells, TEAD-Gal4/YAP UAS-luciferase luminescence; inhibition, % at 9.12 µM; hit rate 1.4% among 640,000; AID 1259422; in the data active = inhibition above about 32%;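 note: 0% = median of test compound wells and 100% = reference inhibitor wells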
FBW7 activator – human FBW7 E3 ligase activation, primary screen. AlphaScreen FBW7–phospho-cyclin E peptide binding, activator screen. normalized activity (activation), % at 26.1 µM. hit rate 0.13% among 650,000; in the data active = normalized activity above about 1.9%;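 note: purified mutant Fbw7 with reduced substrate affinity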
GPR151 ag – activators of human GPR151. PathHunter beta-arrestin GPR151 cells, luminescence. AID 1508602. hit rate 1% among 650,000. activation, % at 11.2 µM. Q8TDV0; in the data active = activation above about 4.9%;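 note: 0% = median of compound wells and 100% = cells with positive control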
GPR151 confirm – confirmation of human GPR151 activators; shares compounds with GPR151 ag; GPR151 PathHunter beta-arrestin cells, luminescence, 90 min; % of EA-reagent control over plate median; activation, % at 11.2 µM; 6,700 tested, under 10 active;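 active = mean percent activation across replicates above the confirmation screen cutoff of 4.91%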
GPR119 counter – GPR119 activation, counter-screen for GPR151 activators; shares compounds with GPR151 ag; GPR119 PathHunter beta-arrestin cells, luminescence, 90 min; 0 = compound-well median, 100 = enzyme-acceptor control; activation, % at 11.2 µM; hit rate 0.3% among 6,700; AID 1508611;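 active = mean percent activation in the counterscreen above 29.09%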;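 note: counterscreen on off-target GPR119 to flag nonselective hits from the GPR151 activator screen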
* = called active by the depositor; · = no result given; ! = a repeat was not active.

SMILES	MITF primary	TEAD-YAP inh	FBW7 activator	GPR151 ag	GPR151 confirm	GPR119 counter
Cc1nn(Cc2ccccc2)c(Cl)c1C(=O)NC1CCCCCC1	·	·	·	7.4*	-1	-10
C[C@]12CC[C@H](O)C[C@H]1CC[C@@H]1[C@@H]2CC[C@]2(C)[C@@H](C3=CC(=O)OC3)CC[C@]12O	3	·	0	1	·	·
Cc1[nH]c2c(Cl)ccc(Cl)c2c1CCN	0	-1	0	6.8*	0	1
COC(=O)CN1C(=O)C2(C(C(=O)OC)=C(N)OC3=C2C(=O)CCC3)c2ccccc21 (stereo unspecified)	21	5	0	1	·	·
C[C@]12CC[C@H](O)C[C@H]1CC[C@@H]1[C@@H]2C[C@@H](O)[C@]2(C)[C@@H](C3=CC(=O)OC3)CC[C@]12O	-9	98*	0	5.7*!	0	109*
COc1ccc(N2C(=O)/C(=C\c3ccc(C)o3)C(=O)NC2=S)cc1	-3	-2	0	-1	·	·
CC(C)CN1CCN(Cc2cc(F)ccc2F)CC1CCO (stereo unspecified)	5	-6	0	1	·	·
COC1=CC(=O)O[C@@H](CCc2ccc3c(c2)OCO3)C1	21	12	0	2	·	·
O=C(C1CN(CCc2c[nH]c3ccccc23)CCN1)N1CCOCC1 (stereo unspecified)	7	-2	0	5.1*	-1	-15
C=CCc1cc(OC)c2c(c1OC)OCO2	5	2	0	11*	-1	-4
CC(C)(C)c1cc(C=C(C#N)C#N)cc(C(C)(C)C)c1O	-5	91*	0	6.4*	1	18
COc1cccc([C@H](C)NC(=O)c2cn(CCN3CCCC3)c3cc(-c4cn[nH]c4)ccc23)c1	16	-3	0	11*	0	1
COc1ccc2[nH]c3c(c2c1)CCN=C3C	-8	·	0	5.6*	0	6
C=CCN1C[C@H](C)N([C@H](c2ccc(C(=O)N(CC)CC)cc2)c2cccc(OC)c2)C[C@H]1C	2	·	0	5.2*	0	-4
Cc1ccc(/C=C2/C(=O)NC(=O)N(C)C2=O)cc1	-1	-6	0	0	·	·
C=CCOC(=O)C1=C(C)OC(N)=C(C(=O)OCc2ccccc2)C12C(=O)Nc1ccccc12 (stereo unspecified)	20	8	0	6.3*	1	3
COc1cccc(C(c2c(O)[nH]c(=S)[nH]c2=O)N2CCOCC2)c1OC (stereo unspecified)	9	-12	0	0	·	·
CCN=C1N=P(NCC)(NCC)N=C(C(Cl)(Cl)Cl)N1	8	0	0	0	·	·
CCCCC/C=C\C/C=C\C/C=C\C/C=C\CCCC(=O)Nc1cccc([N+](=O)[O-])c1	14	·	·	2	·	·
CCCN1CCC[C@@H]2Cc3[nH]ncc3C[C@H]21	-1	-1	0	7.8*!	1	-7
CC(=O)OCC(=O)[C@H]1CC[C@H]2[C@@H]3CC[C@H]4C[C@H](O)CC[C@]4(C)[C@H]3C(=O)C[C@]12C	-5	·	0	6.2*	0	7
CN1CC=C(c2noc(CCC(=O)Nc3ccc(F)cc3Cl)n2)CC1	31	-5	2	-1	·	·
CC(C)OC(C(=O)O)(c1ccccc1)c1ccccc1	-3	4	0	0	·	·
Cc1nc(-c2ccccc2)sc1CC(=O)N1CCN(C/C=C/c2ccccc2)CC1	11	14	0	1	·	·
CCOC(=O)CCCn1c(C(=O)OCC)c(C=O)c2ccccc21	-11	0	0	6.3*	0	13
SMILES	MITF primary	TEAD-YAP inh	FBW7 activator	GPR151 ag	GPR151 confirm	GPR119 counter
CN1CCN(c2ccc([N+](=O)[O-])cc2C=O)CC1	13	1	0	5.9*	1	7
CN1/C(=C/C=C2C(=O)NC(=S)NC2=O)C(C)(C)c2ccccc21	8	-4	1	0	·	·
COc1ccc2cc(C(C#N)OC(=O)OCC3OC3c3ccccc3)ccc2c1 (stereo unspecified)	6	·	·	-3	·	·
O=C(CCCN1CCC2(CC1)C(=O)N(Cc1cccc(F)c1)CN2c1ccccc1)c1ccc(F)cc1	16	·	0	6.7*	0	1
COc1cc(C2C([N+](=O)[O-])=C(N)Oc3c2c(=O)oc2ccccc32)ccc1O (stereo unspecified)	3	26	0	5.7*	0	-4
COc1ccc(OC)c(N2Cc3ccccc3C2=N)c1	-14	-11	0	5.9*	0	3
Cc1ccc2c(c1)CNc1ccccc1O2	6	-5	0	5.2*	0	-9
O=[N+]([O-])N=C1NCN(C2CCN(Cc3ccccc3)CC2)CN1	-3	-10	0	5.5*	1	1
CN(C)c1cc(Cl)c2nonc2c1[N+](=O)[O-]	25	-12	0	-3	·	·
COc1ccccc1N1CCN(Cc2ccccc2[N+](=O)[O-])CC1	7	3	0	-1	·	·
Nc1n[nH]c2c([N+](=O)[O-])cc([N+](=O)[O-])cc12	2	-11	0	0	·	·
CCOC(=O)C1C2NC(=S)N(c3ccc(C)cc3)C1(C)Oc1ccc(OC)cc12 (stereo unspecified)	43	2	-1	0	·	·
COc1ccc(CC(=O)N2CCN(Cc3nc(-c4ccc(Cl)cc4)cs3)CC2)cc1OC	8	61*	1	15*	0	4
CCC(COC(=O)NC)NC(=O)Oc1cccc(C)c1 (stereo unspecified)	3	5	0	-1	·	·
CCn1c(/C=C/C=C2\N(C)c3ccccc3C2(C)C)[n+](Cc2ccccc2)c2ccccc21	-5	92*	0	8.7*	3	27
CCCCC/C=C\C/C=C\C/C=C\C/C=C\CCCC(=O)NCCO	10	·	·	7.1*	0	-8
CC1=C(C(=O)OC(C)C)C2(C(=O)Nc3ccc(Br)cc32)C(C#N)=C(N)O1 (stereo unspecified)	19	5	0	14*	0	-6
Cc1csc(NC(=O)c2cccn(Cc3ccc(Cl)cc3)c2=O)n1	17	-2	0	4.9*	-1	-16
CCn1c(O)c(C=NCCc2c[nH]c3ccccc23)c(=O)[nH]c1=O	4	4	0	5.4*	0	-5
C=CCN1C(=O)/C(=C/c2ccc(Cl)cc2Cl)C(=O)NC1=S	9	4	0	9.1*	-1	-8
O=C(O)CCn1cc(C=C2C(=O)NC(=O)NC2=O)c(-c2ccc(Br)cc2)n1	1	15	0	5.4*	3	-3
C[C@@H]1O[C@@H](O[C@H]2C[C@@H](O)[C@]3(CO)[C@H]4[C@H](O)C[C@]5(C)[C@@H](C6=CC(=O)OC6)CC[C@]5(O)[C@@H]4CC[C@]3(O)C2)[C@H](O)[C@H](O)[C@H]1O	7	103*	0	5.7*!	3	128*
NP(=O)(Oc1ccc(Cl)cc1)Oc1ccc(Cl)cc1	16	7	0	6.3*	2	10
COc1ccccc1-n1c(/C=C/c2ccc([N+](=O)[O-])cc2)nc2ccccc2c1=O	-15	16	0	-1	·	·
CN1CCN(c2ccc([N+](=O)[O-])c(NCCO)c2)CC1	-4	0	0	11*	0	1
O=C(Cc1ccccc1)N1CCN(Cc2ccccn2)CC1	47	0	-1	0	·	·
